According to PubChem BioAssay (EPA / NIEHS):
Inconclusive results are not listed. Active and inactive are the calls of the source. Rule for the calls: active = hit-call score of the fitted dose curve at least 0.9, where 1 is the maximum; inconclusive = response in the unintended direction; inactive = score below 0.9.

What follows are compounds tested against Cellular tumor antigen p53 (Homo sapiens) (UniProt P04637) (assay: TOX21_p53_BLA_p2_ratio: Tox21 HCT-116 p53 Agonism Beta-lactamase Assay, Ratio, Phase 2 (AID 2283592)).
Source text: TOX21_p53_BLA_p2 is a cell-based, single-readout assay that uses HCT116, a human intestinal cell line, […] in a 1536-well plate.TOX21_p53_BLA_p2_ratio is an assay readout measuring reporter gene via receptor activity and designed using inducible reporter (beta lactamase induction) detected with GAL4 b-lactamase reporter gene. The signal is derived from the ratio of cleaved (ch2) to uncleaved (ch1) reporter gene substrate used as the measure of target activity.Data from the assay component TOX21_p53_BLA_p2_ratio was analyzed into 1 assay endpoint. This assay endpoint, TOX21_p53_BLA_p2_ratio, was analyzed in the positive analysis fitting direction relative to DMSO as the negative control and baseline of activity. Using a type of inducible reporter, gain-of-signal activity can be used to understand changes in the reporter gene as they relate to the gene TP53. Furthermore, this assay endpoint can be referred to as a primary readout, because this assay has produced multiple assay endpoints and this ratio serves a reporter gene function to understand target activity. To generalize the intended target to other relatable targets, this assay endpoint is annotated to the DNA binding intended target family, where the subfamily is tumor suppressor.
Thawing Method: Place 14 mL of pre-warmed thaw medium into a 15 mL of conical tub. Remove the vial of cells to be thawed from liquid nitrogen and thaw rapidly by placing at 37C in a water bath with gentle agitation for 1-2 minutes. Decontaminate the vial by wiping with 70% ethanol before opening in a biological safety cabinet. Transfer the vial contents drop-wise into 14 mL of thaw medium in a sterile 15-mL conical tub. Centrifuge cells at 900 rpm for 4 minutes and resuspend in thaw medium. Transfer contents to the T75 tissue culture flask containing Thaw Medium and place flask in a humidified 37C/5% CO2 incubator. Switch to growth medium at first passage.Propagation Method: Aspirate medium, rinse once in DPBS, add 0.25% Trypsin/EDTA and swirl to coat the cell evenly. Add an equal volume of Growth Medium to inactivate Trypsin after 2-3 minutes incubation at 37C. Centrifuge cells at 900 rpm for 4 minutes and resuspend in growth medium. Cell should be passage or fed at least twice a week.Assay Protocol: Harvest cells from culture in growth medium and resuspend in assay medium. 2.2 Dispense 4000 cells/5 uL/well into 1536-well black/clear bottom plates using a Multidrop dispenser. After the cells were incubated at 37C for 5 hours, 23 nL of compounds dissolved in DMSO were transferred to the assay plate by a PinTool resulting in a 217-fold dilution. Incubate the plates for 16 hours at 37C, 5% CO2. Add 1 uL of 6X LiveBLAzer FRET B/G (CCF4-AM) Substrate Mixture to each well using a BioRAPTR dispenser and incubate the plates at room temperature for 2 hours. Measure fluorescence intensity at 460 and 530 nm emission and 405 nm excitation by an Envision detector. Data is expressed as the ratio of 460nm/530nm emissions. Add 4 uL of Cell-titer Glo to each well using BioRAPTR and incubate the plates at room temperature for 2 hours. Measure fluorescence intensity by a VewLux plate reader.

Chain of Cellular tumor antigen p53 (Homo sapiens) (P04637 whole entry, looked up, the tested form may be a part): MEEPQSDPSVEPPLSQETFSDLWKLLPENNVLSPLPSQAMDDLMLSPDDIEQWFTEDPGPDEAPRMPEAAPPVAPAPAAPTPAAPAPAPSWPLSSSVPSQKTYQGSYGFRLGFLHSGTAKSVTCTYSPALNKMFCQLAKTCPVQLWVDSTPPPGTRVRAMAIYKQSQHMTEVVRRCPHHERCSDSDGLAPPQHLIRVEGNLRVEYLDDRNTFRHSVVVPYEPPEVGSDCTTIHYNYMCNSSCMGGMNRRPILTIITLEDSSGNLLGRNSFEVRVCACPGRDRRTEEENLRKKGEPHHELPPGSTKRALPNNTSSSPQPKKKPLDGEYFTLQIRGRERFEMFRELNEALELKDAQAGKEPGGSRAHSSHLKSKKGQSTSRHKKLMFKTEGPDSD

Row | Compound | outcome | AC50
1 | Cc1c[nH]c2ccccc12 | inactive | –
2 | CCC(C)(Oc1ccc(C2(c3ccc(OC(C)(CC)C(=O)O)cc3)CCCCC2)cc1)C(=O)O (stereo not given) | inactive | –
3 | COc1ccc(/C=C/c2cc(OC)cc(=O)o2)cc1 | inactive | –
4 | CCC(C=O)CC | inactive | –
5 | CCOCCC(=O)OCC | inactive | –
6 | CCCCc1ncc(/C=C(\Cc2cccs2)C(=O)O)n1Cc1ccc(C(=O)O)cc1 | inactive | –
7 | FC(F)(F)c1cccc(Cl)c1 | inactive | –
8 | C[C@]12CC[C@@H]3c4ccc(OC(=O)c5ccccc5)cc4CC[C@H]3[C@@H]1CC[C@@H]2O | inactive | –
9 | Cc1ncsc1CCO | inactive | –
10 | CN(CC(=O)N1CCOCC1)Cc1c(Cl)cccc1NC(=O)c1ccccc1 | inactive | –
11 | O=C(O)CCNC(=O)c1ccc(N=Nc2ccc(O)c(C(=O)O)c2)cc1 | inactive | –
12 | CNC(=O)c1ccccc1 | inactive | –
13 | COc1cc(C(=O)NCCCCCC(=O)O)cc(OC)c1OC | inactive | –
14 | O=C(CS(=O)Cc1ccco1)NC/C=C\COc1cc(CN2CCCCC2)ccn1 (stereo not given) | inactive | –
15 | CS(=O)(=O)CCNCc1ccc(-c2ccc3ncnc(Nc4ccc(OCc5cccc(F)c5)c(Cl)c4)c3c2)o1 | inactive | –
16 | N#CSc1ccc(N)c([N+](=O)[O-])c1 | inactive | –
17 | CN1CCN(C2=Nc3ccccc3Sc3ccc(Cl)cc32)CC1 | inactive | –
18 | NC[C@H]1O[C@H](O[C@H]2[C@H](O[C@@H]3O[C@H](CO)[C@@H](O)[C@H]3O)C(O)[C@H](N)C[C@@H]2N)[C@H](N)[C@@H](O)[C@@H]1O (stereo not given in full) | inactive | –
19 | CC[C@]1(O)C[C@H]2CN(CCc3c([nH]c4ccccc34)[C@@](C(=O)OC)(c3cc4c(cc3OC)N(C=O)[C@H]3[C@@](O)(C(=O)OC)[C@H](OC(C)=O)[C@]5(CC)C=CCN6CC[C@]43[C@@H]65)C2)C1 | – | 11.2 nM (active)
20 | CN1c2c(nc(N)[nH]c2=O)NCC1CNc1ccc(C(=O)NC(CCC(=O)O)C(=O)O)cc1 (stereo not given) | inactive | –

Row | Compound | outcome | AC50
21 | COc1ccc(CN(CCN(C)C)c2ncccn2)cc1 | inactive | –
22 | NC(=O)c1ccc[n+]([C@@H]2O[C@H](COP(=O)([O-])OP(=O)(O)OC[C@H]3O[C@@H](n4cnc5c(N)ncnc54)[C@H](O)[C@@H]3O)[C@@H](O)[C@H]2O)c1 | inactive | –
23 | C1CSCCS1 | inactive | –
24 | O=C1NC(=O)[C@H]2[C@@H]1[C@@H]1C=C[C@H]2C1 | inactive | –
25 | Cc1ccc2cccnc2c1 | inactive | –
26 | O=C(c1ccc(O)cc1)c1ccc(O)cc1 | inactive | –
27 | CC(=O)Oc1cc(C(C)C)c(OCCN(C)C)cc1C | inactive | –
28 | CCNC(=O)C1CC(C)CCC1C(C)C (stereo not given) | inactive | –
29 | Cc1cc(OI)c(C(C)C)cc1-c1cc(C(C)C)c(OI)cc1C | inactive | –
30 | CCCCCCCC/C=C\CCCCCCCC(=O)OCCCC | inactive | –
31 | Cc1ccccc1N1C(=O)c2cc(S(N)(=O)=O)c(Cl)cc2NC1C (stereo not given) | inactive | –
32 | NC(=O)c1cn(Cc2c(F)cccc2F)nn1 | inactive | –
33 | CC1(C)CC(O)CC(C)(C)N1 | inactive | –
34 | CC(C)C(=O)c1c(C(C)C)nn2ccccc12 | inactive | –
35 | O=C(O)[C@H](O)c1ccccc1 | inactive | –
36 | CCOC(=O)C1=C[C@]2(CC)CCCN3CCc4c(n1c1ccccc41)[C@@H]32 | inactive | –
37 | CCCn1c(=O)[nH]c(=O)c2[nH]cnc21 | inactive | –
38 | Cc1cc(C)cc([N+](=O)[O-])c1 | inactive | –
39 | CCN(CC)CCNC(=O)COc1ccc(OC)cc1 | inactive | –
40 | C=CC(=O)[O-].C=CC(=O)[O-].[Zn+2] | inactive | –
